# Source: paper PMC4081100, “A DNA-binding-site landscape and regulatory network analysis for NAC transcription factors in Arabidopsis thaliana”
# Target: GST-WRKY1(266-371) (Arabidopsis thaliana, UniProt Q9SI37 266-371)
# Test: universal protein binding microarray (PBM); transcription factors of Arabidopsis thaliana; high values mean tight binding
# Conditions: protein: recombinant; tags: GST; dsDNA, one strand shown
# Summary of the method: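 GST-tagged NAC-domain, full-length or DNA-binding-domain proteins were induced in cells, with zinc acetate added for zinc-finger proteins. They were purified on glutathione–Sepharose 4B and quantified by A280 or anti-GST western blot. Each was applied at 200 to 500 nM final, in duplicate, to custom all-10-mer Agilent 4 × 180K arrays made double-stranded by primer extension, with gapped and ungapped 8-mers scored. Binding is the normalised enrichment score (E-score).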
# GST-WRKY1(266-371), sequence (Q9SI37 266-371): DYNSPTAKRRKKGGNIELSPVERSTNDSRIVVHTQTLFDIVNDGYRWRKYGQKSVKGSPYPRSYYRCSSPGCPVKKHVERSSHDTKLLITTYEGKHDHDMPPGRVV
row,Sequence,binding signal
1,CGCTGACC,0.474 E-score
2,GCGAGTCA,0.414 E-score
3,GCCGGTCA,0.459 E-score
4,CGATTGAC,0.443 E-score
5,CTGACCAG,0.444 E-score
6,CCTGGTCA,0.454 E-score
7,CGATGACC,0.414 E-score
8,ATGACCGA,0.405 E-score
9,GGCTGACC,0.431 E-score
10,GGGTCAGA,0.432 E-score
11,GCTCTGAC,0.403 E-score
12,GACCAGTC,0.406 E-score
13,CCGCTGAC,0.414 E-score
14,TGACCGCA,0.429 E-score
15,TCGAGTCA,0.417 E-score
16,GACTTTGA,0.432 E-score
17,AGTCAGCG,0.453 E-score
18,CGGTCCAC,0.434 E-score
19,TAGGGTCA,0.42 E-score
20,ATTGACTC,0.47 E-score

row,Sequence,binding signal
1,ACCTTGAC,0.472 E-score
2,AGTGGTCA,0.436 E-score
3,ATGCTGAC,0.41 E-score
4,ATCGGTCA,0.451 E-score
5,CGGTCATA,0.415 E-score
6,AGGGTCAG,0.403 E-score
7,CAACGACC,0.421 E-score
8,CGGTCAGA,0.46 E-score
9,CGGGTCAA,0.487 E-score
10,CTGACCAA,0.427 E-score
11,GCTGGTCA,0.452 E-score
12,CGGAGTCA,0.405 E-score
13,GCTTTGAC,0.466 E-score
14,ATAGGTCA,0.409 E-score
15,AGTCAGCA,0.432 E-score
16,CGGGTCAG,0.408 E-score
17,CAGTCAGC,0.406 E-score
18,CGGTCGTC,0.41 E-score
19,AGTCGGTC,0.403 E-score
